High-throughput results deposited in PubChem BioAssay by National Center for Advancing Translational Sciences (NCATS).
An excerpt weighted towards active compounds, which were near 5.3% of everything screened.
CtBP-E1A blk: qHTS Assay for Inhibitors of the CtBP/E1A Interaction. CtBP / adenovirus E1A interaction (AlphaScreen). AlphaScreen GST-E1A/His-CtBP binding, 1536-well; hits give low values. activity change, % (concentration not given with the values). 0.49% of 340,000 active. AID 651724, 2012; in the data active means activity change below about -65%; inconclusive means mostly about -30% to -63%; further: on the % scale 0 is the no-effect control and ±100 the full control effect
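AlphaScreen with 125 nM GST-E1A and 125 nM His-CtBP (5X stocks) in Tris pH 8.0, 300 mM NaCl, BSA, Tween 20, TCEP. Compounds preincubated 2 h at 37 deg C, then glutathione donor/nickel acceptor beads added for 1 h at 37 deg C in dark.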
Six1-Eya2 blk: qHTS Assay for Inhibitors of the Six1/Eya2 Interaction | Homeobox protein SIX1 (Homo sapiens) + Protein phosphatase EYA2 (Homo sapiens), … | activity change, % (concentration not given with the values) | AID 651725, 2012 | AlphaScreen GST-Six1/His-Eya2 binding, biochemical; hits give low values | 0.56% of 360,000 active; in the data active means activity change below about -65%; inconclusive means mostly about -30% to -63%; further: on the % scale 0 is the no-effect control and ±100 the full control effect
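AlphaScreen luminescence read after one hour at 37 °C in darkness. Pin-transferred compounds met GST-Six1 and His-Eya2 protein (5X stock 250 nM/500 nM) plus glutathione donor and Ni-chelate acceptor beads (5X, 50 ug/mL).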
HP1b chromo inh: HTS for Inhibitors of HP1-beta Chromodomain Interactions with Methylated Histone Tails. Potency, µM (top dose mostly 114 µM), inactives show top-dose activity change, negative = inhibition, actives largely listed as inhibitors. Chromobox protein homolog 1 (Homo sapiens), P83916. 0.56% of 390,000 active. AID 540317, 2011. AlphaScreen HP1-beta / biotin-H3K9me3 peptide binding; further: potency means the concentration at half of the fitted maximal effect; nearly all actives have a fitted effect of over 70% in size
Target sequence (P83916 whole entry, looked up): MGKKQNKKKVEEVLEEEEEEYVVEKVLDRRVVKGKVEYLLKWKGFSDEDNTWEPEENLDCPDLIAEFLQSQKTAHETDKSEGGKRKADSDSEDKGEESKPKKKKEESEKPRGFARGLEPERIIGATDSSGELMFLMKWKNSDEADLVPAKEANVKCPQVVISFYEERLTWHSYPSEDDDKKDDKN
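AlphaScreen: HP1-beta (50 nM) preformed 30 min with biotin-H3(1-18)K9me3 peptide (50 nM) in PBS pH 7.4, 0.01% Tween-20. Compound added for 30 min at RT, then streptavidin donor/nickel chelate acceptor beads (10 ug/mL) for 30 min.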
TDP1 block: qHTS Assay for Inhibitors of Tyrosyl-DNA Phosphodiesterase (TDP1); AID 485290, 2010; recombinant TDP1, AlphaScreen DNA substrate cleavage; Tyrosyl-DNA phosphodiesterase 1 (Homo sapiens), Q9NUW8; Potency, µM (highest dose often 130 µM), for inactives: top-dose activity change, negative = inhibition, hits mostly inhibitors; 0.28% of 350,000 active; further: potency means the concentration at half of the fitted maximal effect; on the % scale 0 is the no-effect control and ±100 the full control effect; nearly all actives have a fitted effect of over 40% in size
Target sequence (Q9NUW8 whole entry, looked up): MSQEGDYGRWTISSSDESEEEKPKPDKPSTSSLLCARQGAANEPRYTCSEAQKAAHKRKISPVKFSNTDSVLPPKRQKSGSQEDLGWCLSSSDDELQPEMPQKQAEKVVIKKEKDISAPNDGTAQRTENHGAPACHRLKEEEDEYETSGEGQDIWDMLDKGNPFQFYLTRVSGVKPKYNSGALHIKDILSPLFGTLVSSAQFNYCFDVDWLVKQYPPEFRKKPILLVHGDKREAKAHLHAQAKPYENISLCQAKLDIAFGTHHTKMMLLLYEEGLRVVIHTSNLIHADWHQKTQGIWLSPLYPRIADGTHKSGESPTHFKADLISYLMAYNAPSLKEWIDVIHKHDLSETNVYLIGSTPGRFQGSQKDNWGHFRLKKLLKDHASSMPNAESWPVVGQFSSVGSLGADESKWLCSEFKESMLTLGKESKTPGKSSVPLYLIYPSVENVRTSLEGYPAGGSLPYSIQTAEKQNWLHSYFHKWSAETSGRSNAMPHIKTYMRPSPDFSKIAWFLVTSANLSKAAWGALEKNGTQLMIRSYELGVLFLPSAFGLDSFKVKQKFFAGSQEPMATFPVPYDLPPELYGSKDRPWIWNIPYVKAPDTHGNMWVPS
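Recombinant human Tdp1 (E. coli-expressed, 1 nM final) preincubated with compounds 15 min at room temperature, then 5'-biotin/3'-phosphotyrosine-FITC DNA substrate (15 nM final) added for 5 min. AlphaScreen beads (10 ug/ml final) added 10 min; cleavage lowers signal.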
JMJD2A Tudor inh: qHTS Assay for Inhibitors of JMJD2A-Tudor Domain; AlphaScreen JMJD2A-Tudor / H3K4me3 peptide binding; Potency, µM (series often up to 114 µM), for inactives: top-dose activity change, negative = inhibition, most hits filed as inhibitors; 4.4% of 390,000 active; AID 504339, 2011; further: potency means the concentration at half of the fitted maximal effect; on the % scale 0 is the no-effect control and ±100 the full control effect; nearly all actives have a fitted effect of over 50% in size
BAZ2B inh: qHTS Assay for Inhibitors of BAZ2B | Bromodomain adjacent to zinc finger domain protein 2B (Homo sapiens), Q9UIF8 | Potency, µM (series often up to 114 µM), without a hit: top-dose activity change, negative = inhibition, actives largely listed as inhibitors | AlphaScreen BAZ2B-H3K14Ac peptide displacement | 4.4% of 360,000 active; further: potency means the concentration at half of the fitted maximal effect; on the % scale 0 is the no-effect control and ±100 the full control effect; nearly all actives have a fitted effect of over 60% in size
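Inhibition is scored as reduced AlphaScreen emission. The BAZ2B/b-H3(5-23)K14Ac complex (50 nM each) in PBS pH 7.4, 0.01% Tween-20 meets compound (up to 110 uM) for 30 min at RT before bead addition.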
An asterisk follows results filed as active; ? = inconclusive; . = no result given; ! = a repeat was not active; [ ] = dose if it differs, or a comment. Unless noted, the call rests on the fitted dose curve; in most records, active means well fitted inhibition curve with a large enough effect; inconclusive means small, poorly fitted or top-dose-only effect; inactive means no such curve, though single readings can be large or run the other way.

SMILES	CtBP-E1A blk	Six1-Eya2 blk	HP1b chromo inh	TDP1 block	JMJD2A Tudor inh	BAZ2B inh
O=C(NCCc1ccccc1)C(=O)NCC(c1cccnc1)N1CCN(c2ccccc2F)CC1 (stereo unspecified)	.	.	12.8%	-2.6%	-6.9%	-21.0%
Cc1cccc(C(=O)NCC(c2ccco2)S(=O)(=O)c2cccs2)c1 (stereo unspecified)	.	.	23.4%	0.0%	-1.6%	-7.0%
Cc1ccc(CN2CCCN(C)CC2)c(C)c1	9.7	-2.8	?	.	3.16µM*	56.2µM*
Cc1cccc(C)c1OCCOCCN1CCN(C)CC1	-3.9	6.2	25.1µM*!	-5.1%	12.6µM*!	-29.3%
COc1cc(/C=C2\C(=N)N3N=C(S(C)(=O)=O)SC3=NC2=O)ccc1OC(=O)c1ccco1	.	-14.4	-11.8%[57 µM]	.	?	50.1µM*
O=C(c1ccco1)N1CCN(CCOCCOc2cccc3ccccc23)CC1	2.7	-4.8	20.4%	3.9%	-23.3%	?
COC(=O)c1ccc(C(=O)O)nc1	-6.0	?	?	-6.2%	12.6µM*	17.8µM*
COc1ccc(C(=O)CC2(O)C(=O)N(Cc3cccc(C(F)(F)F)c3)c3ccccc32)cc1 (stereo unspecified)	.	.	16.6%	1.9%	-22.0%	?
Cc1ccccc1N(CC(=O)N/N=C/c1ccc(N(C)C)cc1)C(=O)c1ccccc1	?	?	?	0.0%	20µM*	56.2µM*
CO[C@@H]1COC(=O)[C@H](C)NC(=O)[C@@H](C)COC(=O)[C@H](C)NC(=O)C/C=C\[C@H]1C	.	.	.	1.6%[21 µM]	.	.
Cc1ccccc1S(=O)(=O)NNC(=O)C(=O)NNc1ccccn1	-71.2*	-81.7*	52.9%	10.3%	-22.9%	?
Cc1cccc(N2CCN(C(=S)c3ccc(-c4ccccc4[N+](=O)[O-])o3)CC2)c1	0.3	?	15.8µM*	11.2%	8.91µM*	10µM*
CN1CCCN(Cc2cccc3ccccc23)CC1	.	-3.1	?	.	25.1µM*	56.2µM*
N#Cc1ccc(N2CCN(S(=O)(=O)c3ccc4c(c3)CC(=O)N4)CC2)cc1	.	.	.	.	-20.6%	.
Cc1ccc(C2=C(O)C(=O)C(c3ccc(C)cc3)=C(O)C2=O)cc1	0.8	-4.0	-22.7%	.	25.1µM*	.
CCc1ccc(C2c3c(-c4cc(C)ccc4O)n[nH]c3C(=O)N2Cc2cccnc2)cc1 (stereo unspecified)	.	.	11.1%	8.6%	?	-26.3%
c1ccc2c(c1)[nH]c1nc(SCCN3CCOCC3)nnc12	?	?	18.0%	7.8%	79.4µM*	5.6%
COc1cc(/C=C2/CC/C(=C/c3ccc(O)c(OC)c3)C2=O)ccc1O	-3.1	-5.6	-7.3%	.	-19.1%[11.4 µM]	?
CC(C)CCNC(=O)Nc1cc(C(=O)NCc2cccc(F)c2)ccc1N1CCCC1	.	.	-3.1%	3.8%	-16.9%	-4.3%
CCCC1=C/C(=C/c2ccc(-c3ccccc3OC)o2)C(=O)O1	17.0	-14.7	-27.9%	-2.6%	?	39.8µM*
COc1ccc(CC(=O)Nc2c(C(=O)Nc3ccc(F)cc3)oc3ccccc23)cc1OC	.	.	41.5%	11.5%	-2.6%	3.1%
COc1ccc(OCCOCCOc2ccc(C)cc2[N+](=O)[O-])cc1	2.1	1.2	40.1%	2.4%	-3.6%	9.4%
COc1cccc(-c2nnc(NC(=O)c3ccc4ncsc4c3)o2)c1	-16.2	-29.7	25.1%	6.7%	-19.6%	79.4µM*
COc1cccc(-c2nn[nH]n2)c1O	-27.4	?	26.6%	-13.9%	?	56.2µM*
O=c1oc2c(F)cc(F)cc2cc1S(=O)(=O)c1ccc(F)cc1	.	.	56.9%	4.6%	-25.6%	12.0%
SMILES	CtBP-E1A blk	Six1-Eya2 blk	HP1b chromo inh	TDP1 block	JMJD2A Tudor inh	BAZ2B inh
CCOC(=O)c1c(NC(=O)c2nc(SC(C)C)ncc2Cl)sc2c1CCCC2	.	.	32.7%	2.3%	-9.7%	-23.8%
Cc1ccccc1Nc1c(-c2c(F)cccc2Cl)nc2ccc(Br)cn12	.	.	15.9%	-2.5%	-9.9%	-9.9%
OCCN1CCN(Cc2cc(Cl)c3cccnc3c2O)CC1	-95.3*	-90.3*	4.2%	12.1%	12.6µM*	7.94µM*
CCN(CC)CCCn1c(=S)[nH]c2ccccc2c1=O	-0.3	-5.2	28.9%	-1.0%	56.2µM*	-29.8%
COc1ccccc1C(=O)N/C(=C/c1cccc([N+](=O)[O-])c1)C(=O)Nc1cccc(C(=O)O)c1	0.0	-3.8	-1.8%	2.6%	12.6µM*	-1.3%
CC(=O)N1CCN(c2csc3ccc(F)cc3c2=O)CC1	.	.	26.6%[57 µM]	3.0%	-7.3%	-17.2%
CCCCNCC#CCOc1cc(C)ccc1C(C)C	.	21.8	-2.6%	3.6%	22.4µM*	?
C#CCOCCOCCOCCNc1nc(N2CCN(C(=O)[C@H](CC(N)=O)n3cc(C(N)[C@@H](C)CC)nn3)CC2)nc(N2CCN(C(=O)[C@H](CCC(=O)O)n3cc([C@@H](N)CCCCN)nn3)CC2)n1 (stereo partly specified)	-10.4	-8.2	13.9%	2.5%	79.4µM*	.
Cc1ccc2c(c1)NCCO2	-4.9	-4.9	10.5%	10.4%	50.1µM*	.
CCCCC[C@H](O)/C=C/[C@H]1C=CC(=O)[C@@H]1C/C=C\CCCC(=O)O	.	.	.	5.5%	.	50.1µM*
COC(=O)N/N=C/c1cc(Br)ccc1O	-0.8	-8.9	40.7%	0.0%	-17.4%	4.9%
Cc1cccc(-c2nc(SCC(=O)NCc3ccco3)c3c(=O)n(C)c(=O)n(C)c3n2)c1	.	.	30.4%[57 µM]	2.7%	4.9%	0.6%
COc1ccc(C(=O)NCC(c2cccnc2)N2CCc3ccccc3C2)cc1OC (stereo unspecified)	.	.	-21.3%	13.0%	31.6µM*	5.01µM*
CCCCOc1ccc(C)cc1CN(CCO)CCO	5.4	2.4	25.3%	1.4%	-11.0%	-22.5%
Cc1ccc(C(=O)Sc2cccccc2=O)cc1	-89.5*	-76.8*	?	.	-28.9%	39.8µM*
COc1ccc(C2C(C(C)=O)=C(C)N=c3s/c(=C\c4ccc5c(c4)OCO5)c(=O)n32)c(OC)c1 (stereo unspecified)	-3.8	-11.1	-6.9%	.	-26.0%[11.4 µM]	.
O=S(=O)(NCC1COc2ccccc2O1)c1ccc2ccccc2c1 (stereo unspecified)	8.1	2.9	45.5%	2.8%	-31.2%[57.1 µM]	10.9%
Cn1c(SCC(=O)NC2CCCCC2)nnc1-c1ccccn1	-1.8	-5.9	24.1%	2.9%	2.1%	79.4µM*
COc1cc(/C=N/NC(=O)c2cccc(NC(=O)c3ccccc3C)c2)ccc1O	?	?	-4.9%	.	?	-0.2%
CCOc1ccc(CCNC(=O)c2cc(Nc3ccc(C)cc3C)nc3ccccc23)cc1OCC	.	.	47.5%	4.7%	-29.7%	.
Cc1ccc(OCCOCCNC(C)(C)C)c([N+](=O)[O-])c1	9.3	0.0	-9.7%	-5.3%	8.91µM*	79.4µM*
Cc1ccc(-n2c(C)cc(/C=C3\SC(=O)NC3=O)c2C)cc1	2.2	14.1	13.7%	.	-18.8%	-3.0%
